# Bioassay records from PubChem BioAssay.
# FBW7 activator: activators of human E3 ligase FBW7; AID 1259310; Q969H0; normalized activity (activation), % at 26.1 µM; AlphaScreen FBW7–phospho-cyclin E peptide binding, activator screen; actives 0.13% (n = 650,000); in the data active means normalized activity above about 1.9%;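 further: purified mutant Fbw7 with reduced substrate affinity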
# GPR151 ag: activates the human receptor GPR151; Q8TDV0; PathHunter beta-arrestin GPR151 cells, luminescence; activation, % at 11.2 µM; actives 1% (n = 650,000); AID 1508602; in the data active means activation above about 4.9%;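 further: 0% = median of compound wells and 100% = cells with positive control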
# Target sequence (Q8TDV0 whole entry, looked up): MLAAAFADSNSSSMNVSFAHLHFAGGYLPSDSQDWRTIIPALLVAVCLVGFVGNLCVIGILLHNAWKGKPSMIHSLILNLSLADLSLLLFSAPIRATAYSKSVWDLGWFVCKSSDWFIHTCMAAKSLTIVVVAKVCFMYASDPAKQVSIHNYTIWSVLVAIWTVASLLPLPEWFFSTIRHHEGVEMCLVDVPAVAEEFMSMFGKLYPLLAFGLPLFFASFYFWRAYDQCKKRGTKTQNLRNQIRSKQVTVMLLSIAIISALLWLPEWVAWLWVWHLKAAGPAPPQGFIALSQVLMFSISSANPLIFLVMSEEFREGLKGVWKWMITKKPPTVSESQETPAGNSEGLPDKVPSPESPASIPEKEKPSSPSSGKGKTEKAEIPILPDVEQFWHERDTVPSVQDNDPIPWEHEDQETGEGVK
# MITF inh: human MITF inhibition, primary screen; O75030; AlphaScreen MITF homodimerization, bead proximity signal; inhibition, % at 2.6 µM; actives 0.91% (n = 650,000); in the data active means inhibition above about 50%;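 further: 0% = vehicle wells with protein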
# TEAD-YAP block: TEAD-YAP interaction inhibition | AID 1259422 | actives 1.4% (n = 640,000) | inhibition, % at 9.12 µM | HEK-TIYL cells, TEAD-Gal4/YAP UAS-luciferase luminescence; in the data active means inhibition above about 32%;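 further: 0% = median of test compound wells and 100% = reference inhibitor wells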
# GPR151 confirm: confirmation of human GPR151 activators | AID 1508609 | activation, % at 11.2 µM | 6,700 tested, under 10 active | GPR151 PathHunter beta-arrestin cells, luminescence, 90 min; % of EA-reagent control over plate median | shares compounds with GPR151 ag;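 active means mean percent activation across replicates above the confirmation screen cutoff of 4.91%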
# GPR119 counter: activates human GPR119 in a GPR151 counter-screen; shares compounds with GPR151 ag; GPR119 PathHunter beta-arrestin cells, luminescence, 90 min; 0 = compound-well median, 100 = enzyme-acceptor control; activation, % at 11.2 µM; actives 0.3% (n = 6,700); AID 1508611;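 active means mean percent activation in the counterscreen above 29.09%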;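 further: counterscreen on off-target GPR119 to flag nonselective hits from the GPR151 activator screen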
# * hit, by the source's call; . = no result shown; ! = not confirmed by another sample. Only some compounds are listed: those with a hit (about 3.4% of all), similar ones and a draw of the others.
SMILES,FBW7 activator,GPR151 ag,MITF inh,TEAD-YAP block,GPR151 confirm,GPR119 counter
CN(C)CCCn1c(SCC(N)=O)nnc1-c1ccncc1,0,-1,8,3,.,.
CCC(C)n1c(=S)[nH]c2ccsc2c1=O (stereo not drawn),0,0,1,5,.,.
O=C(O)CCN1C(=O)/C(=C/C=C/c2ccco2)SC1=S,-2,0,20,23,.,.
COc1cc([N+](=O)[O-])ccc1NC(=O)COC(=O)CCN1C(=O)C2CC=CCC2C1=O (stereo not drawn),0,3,8,2,.,.
Cc1ccc(NC(=O)C2CCN(S(=O)(=O)c3ccc(Cl)s3)CC2)cc1,0,5.9*,-17,2,-1,-15
CCOC(=O)c1[nH]c2c(c1C)C(=O)CC(c1ccc(OCC)c(OC)c1)C2 (stereo not drawn),0,0,-9,6,.,.
CN1CCN(c2ccc(-c3nc(NCCOc4ccccc4)c4ncn(-c5ccsc5)c4n3)cc2)CC1,0,0,6,11,.,.
C=CCNCCCOc1ccc(C(C)(C)C)cc1C,0,-1,32,-7,.,.
O=c1[nH]c(CSc2nnc(Nc3ccccc3F)s2)nc2ccccc12,0,7.2*,-19,-1,0,4
Cc1cccc(NC(=O)c2cc(N3C(=O)CCC3=O)ccc2N2CCCCC2)c1,0,8.2*,-14,4,0,9
CC(SCc1ccccc1)C(=O)NCc1cccnc1 (stereo not drawn),0,8.0*,5,-5,-1,-9
O=S(=O)(Nc1ccc(Br)cc1)c1ccc(F)c(Cl)c1,0,0,-3,-6,.,.
O=C(c1ccccc1)N1CCC(N(C2CC2)S(=O)(=O)c2ccccc2)CC1,0,0,-5,1,.,.
Nc1ncnc(N/N=C/c2ccccc2)c1[N+](=O)[O-],0,1,9,6,.,.
CCOC(=O)/C(C(N)=O)=C(\OC)C(=O)CC(=O)c1ccc(C)cc1,0,5.5*,5,6,1,7
N#Cc1cc2c(nc1SCc1ccc([N+](=O)[O-])cc1)CCCCC2,0,6.1*,-1,2,0,-9
N#C/C(=C\c1cccs1)C(=O)Nc1ccc([N+](=O)[O-])cc1Br,0,6.4*,7,0,1,6
C=CCC1N(c2ccccc2)C(=O)C2C(C(=O)OCC)C3C=CC21O3 (stereo not drawn),0,-1,-8,-14,.,.
Cc1cccc(CN2CCN(S(=O)(=O)c3ccc4ccccc4c3)CC2)c1,0,1,-16,0,.,.
O=C(/C=C/c1cccc(Cl)c1)Nc1ccncc1,0,24*,1,-26,0,-9
CN(c1ccc(C(=O)Nc2ccc(F)c(Cl)c2)cc1)S(=O)(=O)c1ccccc1,0,5.4*,12,3,0,6
COc1ccc(S(=O)(=O)N(CC(=O)NCCSC(C)(C)C)c2ccccc2)cc1,0,-1,10,-6,.,.
Cc1nn(CC(=O)OCC(=O)NC(=O)c2ccc(OC(F)F)cc2)c(C)c1[N+](=O)[O-],0,6.6*,-11,0,1,5
Cc1cc(O)c2c(c1)C(=O)c1cccc(O)c1C2=O,0,0,15,-3,.,.
COc1ccccc1OCC(=O)N/N=C/c1ccccc1,0,0,6,-1,.,.
SMILES,FBW7 activator,GPR151 ag,MITF inh,TEAD-YAP block,GPR151 confirm,GPR119 counter
O=C(Nc1ccc(F)c(F)c1)c1cc([N+](=O)[O-])cc([N+](=O)[O-])c1,0,1,-1,4,.,.
CSc1ccc(CN2CCCC(CNC(=O)c3cccnc3)C2)cc1 (stereo not drawn),0,-1,-3,-5,.,.
Cc1cc(C)c(C(=O)COc2ccc(CO)cc2)cc1C,0,1,12,-15,.,.
c1ccc(Nc2nc(Nc3ccncc3)nc3nc[nH]c23)cc1,0,0,-5,25,.,.
COc1ccc(/C=C(\NC(=O)c2ccc(C)cc2)C(=O)NC2CCCCC2)cc1,0,0,3,-8,.,.
O=C1c2ccccc2C(=O)N1CC1c2ccccc2CCN1C(=O)c1cccs1 (stereo not drawn),0,-2,0,9,.,.
Nc1cc[n+](CC(=O)c2ccccc2)cc1,0,7.1*,-13,-12,0,-6
CCSC1=NSC2=NC(=O)/C(=C\c3ccc([N+](=O)[O-])cc3)C(=N)N12,0,0,-4,-8,.,.
CC(C)NCC(O)COc1cccc2ccccc12 (stereo not drawn),0,5.5*!,4,8,-1,-10
O=C1CCCN1CCCNc1nc2ccccc2n2nnnc12,0,5.9*,-7,2,0,-8
Oc1ccc2ccccc2c1/C=N/Nc1nn2cnnc2c2ccccc12,0,1,-6,2,.,.
O=S(=O)(Nc1ccccc1F)c1cccc(S(=O)(=O)c2ccccc2)c1,0,5.3*,11,3,0,5
Cc1nc2c(ccc3nc(NC(=O)Cc4ccccc4)sc32)s1,0,-1,23,-30,.,.
CCCCC(C(=O)Nc1cccc(C)c1)N1C(=O)c2cc(Cl)c(Cl)cc2C1=O (stereo not drawn),0,8.3*,22,-2,1,12
CCOc1ccc(C(=O)C(C)Sc2nc(C)cc(=O)[nH]2)cc1 (stereo not drawn),0,5.1*,-2,-7,1,9
COC(=O)C(C)N1C(=O)S/C(=C/c2cccn2C)C1=O (stereo not drawn),0,5.5*,11,-7,0,6
COc1ccc2c(c1)CCC(C)N2S(=O)(=O)c1ccc(C2CNC(=O)C2)cc1 (stereo not drawn),0,8.3*,2,3,0,4
O=c1c(NC2CC2)c(N2CCN(c3ccc4cccc(-c5ccccc5F)c4n3)CC2)c1=O,0,5.3*,3,60*,1,31*
CS(=O)(=O)N1CCC(Oc2ccc(-c3ccc(C#N)cc3)cc2)CC1,0,12*,-6,7,-1,-6
CC(=O)c1ccc(NC(=O)C(C)OC(=O)C23CC4CC(CC(Br)(C4)C2)C3)cc1 (stereo not drawn),0,0,5,-2,.,.
COc1ccc(NC(=O)CC2C(=O)N(c3ccc(Cl)cc3)C(=S)N2CCCN2CCOCC2)cc1 (stereo not drawn),0,5.0*,11,1,0,19
CC(C)CCn1nc(C(=O)NN)c2ccccc2c1=O,0,6.0*,1,-3,1,7
